Reference: paper PMC5540273 (PLoS ONE, 2017)

Tests used:
Conditions in all cases: concentration: 1 μM,replicates: in singlicate; n = 1
[1] = test system: CDK8
[2] = test system: CDK9
[3] = test system: CDKL1
[4] = test system: CDKL2
[5] = test system: CDKL3
[6] = test system: CDKL5
[7] = test system: CHEK1
[8] = test system: CHEK2
[9] = test system: CIT
[10] = test system: CLK1
[11] = test system: CLK2
[12] = test system: CLK3
[13] = test system: CLK4
[14] = test system: CSF1R-autoinhibited
[15] = test system: CSF1R
[16] = test system: CSK
[17] = test system: CSNK1A1L
[18] = test system: CSNK1A1
[19] = test system: CSNK1D
[20] = test system: CSNK1E
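Note: KINOMEscan kinase panel screen.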

O=C(Nc1n[nH]c2cc(-c3ccco3)ccc12)C1CC1 [SB-737447]
%Inh [1]: 0% | %Inh [2]: 11% | %Inh [3]: 29% | %Inh [4]: 86% | %Inh [5]: 0% | %Inh [6]: 0% | %Inh [7]: 0% | %Inh [8]: 16% | %Inh [9]: 1% | %Inh [10]: 28% | %Inh [11]: 22% | %Inh [12]: 19% | %Inh [13]: 0% | %Inh [14]: 0% | %Inh [15]: 0% | %Inh [16]: 10% | %Inh [17]: 0% | %Inh [18]: 18% | %Inh [19]: 0% | %Inh [20]: 0%

Cn1ccc2ncnc(Oc3ccc(NC(=O)Nc4cnn(C(C)(C)C)c4)c(Cl)c3)c21
%Inh [1]: 97.1% | %Inh [2]: 0% | %Inh [3]: 21% | %Inh [4]: 10% | %Inh [5]: 19% | %Inh [6]: 26% | %Inh [7]: 3% | %Inh [8]: 0% | %Inh [9]: 39% | %Inh [10]: 0% | %Inh [11]: 12% | %Inh [12]: 5% | %Inh [13]: 9% | %Inh [14]: 28% | %Inh [15]: 99.9% | %Inh [16]: 0% | %Inh [17]: 0% | %Inh [18]: 0% | %Inh [19]: 0% | %Inh [20]: 2%

COc1cc2ncn(-c3cc(OCC4CCCCC4)c(C(N)=O)s3)c2cc1OC [GSK204559]
%Inh [1]: 5% | %Inh [2]: 0% | %Inh [3]: 0% | %Inh [4]: 1% | %Inh [5]: 0% | %Inh [6]: 0% | %Inh [7]: 0% | %Inh [8]: 0% | %Inh [9]: 10% | %Inh [10]: 35% | %Inh [11]: 2% | %Inh [12]: 5% | %Inh [13]: 33% | %Inh [14]: 0% | %Inh [15]: 19% | %Inh [16]: 0% | %Inh [17]: 22% | %Inh [18]: 0% | %Inh [19]: 10% | %Inh [20]: 0%

NC(=O)c1ccc(-c2cc3ncnc(SCC(=O)O)c3s2)cc1
%Inh [1]: 0% | %Inh [2]: 72% | %Inh [3]: 7% | %Inh [4]: 0% | %Inh [5]: 0% | %Inh [6]: 0% | %Inh [7]: 0% | %Inh [8]: 0% | %Inh [9]: 3% | %Inh [10]: 82% | %Inh [11]: 52% | %Inh [12]: 10% | %Inh [13]: 87% | %Inh [14]: 37% | %Inh [15]: 5% | %Inh [16]: 0% | %Inh [17]: 0% | %Inh [18]: 0% | %Inh [19]: 3% | %Inh [20]: 0%

Cn1ccc2ncnc(Oc3ccc(NC(=O)Nc4cccc(C(F)(F)F)c4)c(Cl)c3)c21
%Inh [1]: 95.9% | %Inh [2]: 2% | %Inh [3]: 29% | %Inh [4]: 8% | %Inh [5]: 6% | %Inh [6]: 0% | %Inh [7]: 0% | %Inh [8]: 0% | %Inh [9]: 57% | %Inh [10]: 0% | %Inh [11]: 1% | %Inh [12]: 0% | %Inh [13]: 0% | %Inh [14]: 18% | %Inh [15]: 99.5% | %Inh [16]: 15% | %Inh [17]: 0% | %Inh [18]: 0% | %Inh [19]: 0% | %Inh [20]: 0%

CCCC(=O)Nc1n[nH]c2ncccc12 [SB-601436]
%Inh [1]: 0% | %Inh [2]: 0% | %Inh [3]: 0% | %Inh [4]: 0% | %Inh [5]: 0% | %Inh [6]: 0% | %Inh [7]: 0% | %Inh [8]: 0% | %Inh [9]: 0% | %Inh [10]: 2% | %Inh [11]: 0% | %Inh [12]: 22% | %Inh [13]: 0% | %Inh [14]: 0% | %Inh [15]: 0% | %Inh [16]: 8% | %Inh [17]: 4% | %Inh [18]: 0% | %Inh [19]: 0% | %Inh [20]: 2%

O=C1NCCc2[nH]c(-c3ccncc3)cc21
%Inh [1]: 19% | %Inh [2]: 97.9% | %Inh [3]: 5% | %Inh [4]: 7% | %Inh [5]: 2% | %Inh [6]: 29% | %Inh [7]: 0% | %Inh [8]: 31% | %Inh [9]: 99.7% | %Inh [10]: 99.5% | %Inh [11]: 94.8% | %Inh [12]: 32% | %Inh [13]: 94.6% | %Inh [14]: 0% | %Inh [15]: 5% | %Inh [16]: 10% | %Inh [17]: 73% | %Inh [18]: 95.7% | %Inh [19]: 96.6% | %Inh [20]: 98.1%

Cl.Cl.NC[C@H](CC1CCCCC1)NC(=O)c1ccc(-c2ccnc3[nH]ccc23)s1 [GSK1581428]
%Inh [1]: 11% | %Inh [2]: 39% | %Inh [3]: 23% | %Inh [4]: 51% | %Inh [5]: 89% | %Inh [6]: 44% | %Inh [7]: 96.8% | %Inh [8]: 27% | %Inh [9]: 99% | %Inh [10]: 85% | %Inh [11]: 82% | %Inh [12]: 63% | %Inh [13]: 90% | %Inh [14]: 0% | %Inh [15]: 85% | %Inh [16]: 0% | %Inh [17]: 69% | %Inh [18]: 77% | %Inh [19]: 80% | %Inh [20]: 82%

Cc1n[nH]c2cc(Nc3ccnc(Nc4cccc(CN5CCOCC5)c4)n3)ccc12 [GW682569]
%Inh [1]: 35% | %Inh [2]: 4% | %Inh [3]: 2% | %Inh [4]: 17% | %Inh [5]: 0% | %Inh [6]: 0% | %Inh [7]: 0% | %Inh [8]: 27% | %Inh [9]: 35% | %Inh [10]: 29% | %Inh [11]: 3% | %Inh [12]: 11% | %Inh [13]: 0% | %Inh [14]: 68% | %Inh [15]: 87% | %Inh [16]: 27% | %Inh [17]: 0% | %Inh [18]: 0% | %Inh [19]: 10% | %Inh [20]: 19%

CS(=O)(=O)Nc1ccc(-c2ccnc3[nH]ccc23)cc1 [GSK993273]
%Inh [1]: 18% | %Inh [2]: 0% | %Inh [3]: 0% | %Inh [4]: 19% | %Inh [5]: 0% | %Inh [6]: 0% | %Inh [7]: 0% | %Inh [8]: 0% | %Inh [9]: 57% | %Inh [10]: 96.7% | %Inh [11]: 94.8% | %Inh [12]: 58% | %Inh [13]: 96.3% | %Inh [14]: 0% | %Inh [15]: 32% | %Inh [16]: 0% | %Inh [17]: 21% | %Inh [18]: 5% | %Inh [19]: 20% | %Inh [20]: 33%

Cc1cccc(-c2nc(Nc3ccncc3)c3sccc3n2)n1 [GW869641]
%Inh [1]: 8% | %Inh [2]: 11% | %Inh [3]: 22% | %Inh [4]: 0% | %Inh [5]: 15% | %Inh [6]: 31% | %Inh [7]: 0% | %Inh [8]: 0% | %Inh [9]: 96.6% | %Inh [10]: 4% | %Inh [11]: 15% | %Inh [12]: 23% | %Inh [13]: 22% | %Inh [14]: 42% | %Inh [15]: 10% | %Inh [16]: 7% | %Inh [17]: 17% | %Inh [18]: 65% | %Inh [19]: 90% | %Inh [20]: 94.9%
